# Assay results as given in publication PMC7862700, “An all-to-all approach to the identification of sequence-specific readers for epigenetic DNA modifications on cytosine”.
# Experiments:
# Experiment in all cases: DAPPL (digital affinity profiling via proximity ligation, sequencing); 10 mM Tris-HCl pH 7.5, 50 mM NaCl, 1 mM DTT, 4% glycerol, room temperature, 30 min; GST-TFs on glutathione beads, 16-mer random dsDNA library, 0.1% formaldehyde crosslink after washing; high values mean tight binding
# FLI1 = biological target: T1, FLI1 (Homo sapiens, UniProt Q01543 1-452); conditions: protein: recombinant; tags: N-terminal GST; dsDNA, one strand shown
# T1 sequence: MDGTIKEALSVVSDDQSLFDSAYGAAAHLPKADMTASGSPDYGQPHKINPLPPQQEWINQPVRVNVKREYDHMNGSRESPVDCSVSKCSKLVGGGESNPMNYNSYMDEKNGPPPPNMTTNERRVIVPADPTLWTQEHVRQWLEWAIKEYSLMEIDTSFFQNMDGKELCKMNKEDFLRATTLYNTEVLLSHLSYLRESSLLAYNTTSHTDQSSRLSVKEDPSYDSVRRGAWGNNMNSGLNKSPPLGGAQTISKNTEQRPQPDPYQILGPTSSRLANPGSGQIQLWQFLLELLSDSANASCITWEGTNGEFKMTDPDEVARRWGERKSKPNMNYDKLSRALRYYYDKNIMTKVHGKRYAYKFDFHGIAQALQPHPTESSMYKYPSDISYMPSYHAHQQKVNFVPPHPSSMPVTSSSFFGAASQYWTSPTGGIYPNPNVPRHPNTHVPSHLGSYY
# Summary of the method: (§1)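 Human transcription factors carrying a GST fusion were produced in yeast, bound to glutathione beads, tagged with DNA barcodes and pooled together with a tag-only sample. Each pool was held with 200 nmole of a random double-stranded 16-mer DNA library in Tris/NaCl/DTT/glycerol buffer for 30 min at room temperature, then washed, crosslinked in 0.1% formaldehyde, proximity-ligated with BsaI/T4 ligase (1 h, 37 °C), PCR-amplified and sequenced on an Illumina NextSeq500. Binding signal is the read frequency of each hexamer for a given factor divided by its frequency in the tag-only sample.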
# ELK1 = biological target: T2, ELK1 (Homo sapiens, UniProt P19419 1-428); conditions: protein: recombinant; tags: N-terminal GST; dsDNA, one strand shown
# T2 sequence: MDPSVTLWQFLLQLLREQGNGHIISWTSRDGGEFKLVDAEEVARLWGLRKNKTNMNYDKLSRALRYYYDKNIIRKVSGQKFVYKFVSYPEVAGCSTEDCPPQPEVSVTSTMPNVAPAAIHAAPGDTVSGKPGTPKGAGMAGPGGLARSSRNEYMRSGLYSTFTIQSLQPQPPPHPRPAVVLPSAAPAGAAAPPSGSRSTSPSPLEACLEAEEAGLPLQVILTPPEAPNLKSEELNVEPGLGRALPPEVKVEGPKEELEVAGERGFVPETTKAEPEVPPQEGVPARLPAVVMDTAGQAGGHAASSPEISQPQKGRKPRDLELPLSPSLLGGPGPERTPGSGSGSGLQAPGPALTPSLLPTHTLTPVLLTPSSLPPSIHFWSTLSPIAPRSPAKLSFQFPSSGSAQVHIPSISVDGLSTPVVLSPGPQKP
# Summary of the method: as §1
# GABPA = biological target: T3, GABPA (Homo sapiens, UniProt Q06546 1-454); conditions: protein: recombinant; tags: N-terminal GST; dsDNA, one strand shown
# T3 sequence: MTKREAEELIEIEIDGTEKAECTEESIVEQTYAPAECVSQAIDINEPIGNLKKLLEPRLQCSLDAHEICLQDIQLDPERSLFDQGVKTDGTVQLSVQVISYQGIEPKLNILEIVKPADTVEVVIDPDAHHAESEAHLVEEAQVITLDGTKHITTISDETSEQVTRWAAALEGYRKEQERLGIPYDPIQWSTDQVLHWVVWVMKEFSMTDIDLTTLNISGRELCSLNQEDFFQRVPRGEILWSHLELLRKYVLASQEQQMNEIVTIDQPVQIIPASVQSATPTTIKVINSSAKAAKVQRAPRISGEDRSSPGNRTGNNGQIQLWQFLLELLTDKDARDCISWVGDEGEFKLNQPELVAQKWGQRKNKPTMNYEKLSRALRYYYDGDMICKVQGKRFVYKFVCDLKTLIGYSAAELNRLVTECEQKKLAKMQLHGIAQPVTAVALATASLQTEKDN
# Summary of the method: as §1
# ERG = biological target: T4, ERG (Homo sapiens, UniProt P11308 1-479); conditions: protein: recombinant; tags: N-terminal GST; dsDNA, one strand shown
# T4 sequence: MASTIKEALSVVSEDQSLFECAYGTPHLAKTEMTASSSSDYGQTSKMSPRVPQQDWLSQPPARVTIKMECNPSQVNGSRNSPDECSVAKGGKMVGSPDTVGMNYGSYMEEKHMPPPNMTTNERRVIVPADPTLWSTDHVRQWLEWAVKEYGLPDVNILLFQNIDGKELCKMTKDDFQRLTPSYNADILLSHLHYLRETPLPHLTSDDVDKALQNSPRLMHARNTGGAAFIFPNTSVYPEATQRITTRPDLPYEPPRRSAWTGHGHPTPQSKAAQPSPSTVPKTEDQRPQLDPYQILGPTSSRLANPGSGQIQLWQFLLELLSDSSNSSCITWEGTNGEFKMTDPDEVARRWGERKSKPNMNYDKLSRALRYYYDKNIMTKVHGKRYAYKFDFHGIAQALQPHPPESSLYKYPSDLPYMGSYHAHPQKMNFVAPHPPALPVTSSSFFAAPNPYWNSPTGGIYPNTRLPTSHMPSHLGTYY
# Summary of the method: as §1
# ELF1 = ELF1 (Homo sapiens, UniProt P32519 1-619); conditions: protein: recombinant; tags: N-terminal GST; dsDNA, one strand shown
# ELF1, sequence (P32519 whole entry): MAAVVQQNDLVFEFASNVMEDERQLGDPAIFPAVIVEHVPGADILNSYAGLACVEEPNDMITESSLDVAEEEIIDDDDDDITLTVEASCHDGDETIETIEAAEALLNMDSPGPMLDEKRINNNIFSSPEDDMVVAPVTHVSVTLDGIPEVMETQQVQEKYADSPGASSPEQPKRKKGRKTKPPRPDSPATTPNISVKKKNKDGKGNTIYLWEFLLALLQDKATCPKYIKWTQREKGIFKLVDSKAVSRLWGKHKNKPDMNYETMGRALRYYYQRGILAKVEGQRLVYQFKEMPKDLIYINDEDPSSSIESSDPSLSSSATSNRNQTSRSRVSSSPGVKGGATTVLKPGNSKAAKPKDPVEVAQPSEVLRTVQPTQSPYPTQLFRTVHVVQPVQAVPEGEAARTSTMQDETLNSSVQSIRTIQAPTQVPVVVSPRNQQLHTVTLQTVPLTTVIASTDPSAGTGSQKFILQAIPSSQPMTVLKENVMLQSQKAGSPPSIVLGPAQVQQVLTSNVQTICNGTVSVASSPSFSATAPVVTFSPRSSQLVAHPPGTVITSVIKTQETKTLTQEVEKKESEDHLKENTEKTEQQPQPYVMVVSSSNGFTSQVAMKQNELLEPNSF
# Summary of the method: as §1
# EHF = biological target: T5, EHF (Homo sapiens, UniProt Q9NZC4 1-300); conditions: protein: recombinant; tags: N-terminal GST; dsDNA, one strand shown
# T5 sequence: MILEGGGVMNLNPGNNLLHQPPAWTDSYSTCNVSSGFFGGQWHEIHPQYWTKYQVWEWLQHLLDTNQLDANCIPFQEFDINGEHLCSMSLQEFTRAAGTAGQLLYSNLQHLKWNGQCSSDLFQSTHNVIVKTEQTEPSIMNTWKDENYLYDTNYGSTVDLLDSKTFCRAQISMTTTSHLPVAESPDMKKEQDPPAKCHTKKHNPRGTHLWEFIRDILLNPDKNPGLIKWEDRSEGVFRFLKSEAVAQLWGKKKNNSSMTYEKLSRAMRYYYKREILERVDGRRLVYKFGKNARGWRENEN
# Summary of the method: as §1
# SPI1 = SPI1 (Homo sapiens, UniProt P17947 1-270); conditions: protein: recombinant; tags: N-terminal GST; dsDNA, one strand shown
# Summary of the method: as §1
# SPIB = SPIB (Homo sapiens, UniProt Q01892 1-262); conditions: protein: recombinant; tags: N-terminal GST; dsDNA, one strand shown
# SPIB, sequence (Q01892 whole entry): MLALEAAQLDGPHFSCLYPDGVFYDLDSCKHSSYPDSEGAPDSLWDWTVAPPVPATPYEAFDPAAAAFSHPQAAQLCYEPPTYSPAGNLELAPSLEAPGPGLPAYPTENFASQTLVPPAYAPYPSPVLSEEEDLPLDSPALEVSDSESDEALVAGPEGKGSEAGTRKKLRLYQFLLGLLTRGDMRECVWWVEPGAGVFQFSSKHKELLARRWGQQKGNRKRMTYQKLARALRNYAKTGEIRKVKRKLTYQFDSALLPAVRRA
# Summary of the method: as §1
# ELK3 = biological target: T6, ELK3 (Homo sapiens, UniProt P41970 1-407); conditions: protein: recombinant; tags: N-terminal GST; dsDNA, one strand shown
# T6 sequence: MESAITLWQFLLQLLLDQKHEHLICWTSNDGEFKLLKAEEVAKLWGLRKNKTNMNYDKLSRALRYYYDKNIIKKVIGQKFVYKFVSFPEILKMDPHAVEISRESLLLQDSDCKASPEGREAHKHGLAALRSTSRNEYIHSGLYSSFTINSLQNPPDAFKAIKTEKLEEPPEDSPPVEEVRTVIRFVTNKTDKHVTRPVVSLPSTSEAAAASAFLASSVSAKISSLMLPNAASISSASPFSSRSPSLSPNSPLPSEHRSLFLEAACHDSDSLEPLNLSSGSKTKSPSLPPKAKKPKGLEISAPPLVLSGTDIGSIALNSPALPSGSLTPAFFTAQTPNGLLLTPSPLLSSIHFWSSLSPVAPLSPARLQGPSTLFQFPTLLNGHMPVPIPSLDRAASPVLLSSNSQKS
# Summary of the method: as §1
# FEV = biological target: T7, FEV (Homo sapiens, UniProt Q99581 1-238); conditions: protein: recombinant; tags: N-terminal GST; dsDNA, one strand shown
# T7 sequence: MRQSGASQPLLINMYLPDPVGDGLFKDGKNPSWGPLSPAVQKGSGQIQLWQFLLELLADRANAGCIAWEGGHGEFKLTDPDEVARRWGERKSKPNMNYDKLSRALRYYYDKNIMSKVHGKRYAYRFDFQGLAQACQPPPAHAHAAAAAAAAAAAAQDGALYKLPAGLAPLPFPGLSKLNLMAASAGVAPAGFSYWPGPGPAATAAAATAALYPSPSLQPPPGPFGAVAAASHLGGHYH
# Summary of the method: as §1
# ETV5 = ETV5 (Homo sapiens, UniProt P41161 1-510); conditions: protein: recombinant; tags: N-terminal GST; dsDNA, one strand shown
# ETV5, sequence (P41161 whole entry): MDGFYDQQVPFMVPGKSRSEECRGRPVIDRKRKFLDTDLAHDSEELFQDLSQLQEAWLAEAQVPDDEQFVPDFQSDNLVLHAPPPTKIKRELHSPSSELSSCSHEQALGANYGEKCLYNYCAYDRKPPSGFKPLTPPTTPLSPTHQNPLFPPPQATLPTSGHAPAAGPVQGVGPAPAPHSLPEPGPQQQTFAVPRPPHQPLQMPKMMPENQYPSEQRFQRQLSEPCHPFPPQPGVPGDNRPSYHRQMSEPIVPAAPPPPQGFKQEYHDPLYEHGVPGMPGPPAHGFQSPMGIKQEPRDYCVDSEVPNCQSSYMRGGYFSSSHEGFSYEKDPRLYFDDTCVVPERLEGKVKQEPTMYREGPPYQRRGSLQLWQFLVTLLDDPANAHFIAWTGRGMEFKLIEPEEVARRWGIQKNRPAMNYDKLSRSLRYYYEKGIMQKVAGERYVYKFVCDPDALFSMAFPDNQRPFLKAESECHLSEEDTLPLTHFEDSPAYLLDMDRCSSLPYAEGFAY
# Summary of the method: as §1
# HSF1 = HSF1 (Homo sapiens, UniProt Q00613 1-529); conditions: protein: recombinant; tags: N-terminal GST; chain copies: 3; dsDNA, one strand shown
# HSF1, sequence (Q00613 whole entry): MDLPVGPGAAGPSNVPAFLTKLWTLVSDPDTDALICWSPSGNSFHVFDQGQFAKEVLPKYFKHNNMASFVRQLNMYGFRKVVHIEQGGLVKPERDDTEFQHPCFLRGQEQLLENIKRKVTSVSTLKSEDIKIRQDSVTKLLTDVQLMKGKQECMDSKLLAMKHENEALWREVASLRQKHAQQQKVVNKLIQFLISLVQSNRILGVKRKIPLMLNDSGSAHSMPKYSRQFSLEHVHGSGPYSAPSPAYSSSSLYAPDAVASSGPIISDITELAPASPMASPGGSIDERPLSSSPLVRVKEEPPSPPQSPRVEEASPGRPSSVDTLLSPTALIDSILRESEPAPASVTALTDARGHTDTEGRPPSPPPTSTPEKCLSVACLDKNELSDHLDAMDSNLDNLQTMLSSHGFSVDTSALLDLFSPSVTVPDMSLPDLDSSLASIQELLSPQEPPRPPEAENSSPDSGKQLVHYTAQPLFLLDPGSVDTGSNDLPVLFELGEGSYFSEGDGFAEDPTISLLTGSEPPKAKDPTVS
# Summary of the method: as §1
# SPIC = biological target: T8, SPIC (Homo sapiens, UniProt Q8N5J4 1-248); conditions: protein: recombinant; tags: N-terminal GST; dsDNA, one strand shown
# T8 sequence: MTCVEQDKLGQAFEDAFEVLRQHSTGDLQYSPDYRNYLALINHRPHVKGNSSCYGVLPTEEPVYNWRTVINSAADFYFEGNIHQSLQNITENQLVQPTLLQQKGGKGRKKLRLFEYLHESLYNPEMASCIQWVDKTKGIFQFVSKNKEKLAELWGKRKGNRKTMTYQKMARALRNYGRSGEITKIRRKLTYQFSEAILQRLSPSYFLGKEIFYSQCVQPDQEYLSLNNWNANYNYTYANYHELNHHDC
# Summary of the method: as §1
# ELF4 = ELF4 (Homo sapiens, UniProt Q99607 1-663); conditions: protein: recombinant; tags: N-terminal GST; dsDNA, one strand shown
# ELF4, sequence (Q99607 whole entry): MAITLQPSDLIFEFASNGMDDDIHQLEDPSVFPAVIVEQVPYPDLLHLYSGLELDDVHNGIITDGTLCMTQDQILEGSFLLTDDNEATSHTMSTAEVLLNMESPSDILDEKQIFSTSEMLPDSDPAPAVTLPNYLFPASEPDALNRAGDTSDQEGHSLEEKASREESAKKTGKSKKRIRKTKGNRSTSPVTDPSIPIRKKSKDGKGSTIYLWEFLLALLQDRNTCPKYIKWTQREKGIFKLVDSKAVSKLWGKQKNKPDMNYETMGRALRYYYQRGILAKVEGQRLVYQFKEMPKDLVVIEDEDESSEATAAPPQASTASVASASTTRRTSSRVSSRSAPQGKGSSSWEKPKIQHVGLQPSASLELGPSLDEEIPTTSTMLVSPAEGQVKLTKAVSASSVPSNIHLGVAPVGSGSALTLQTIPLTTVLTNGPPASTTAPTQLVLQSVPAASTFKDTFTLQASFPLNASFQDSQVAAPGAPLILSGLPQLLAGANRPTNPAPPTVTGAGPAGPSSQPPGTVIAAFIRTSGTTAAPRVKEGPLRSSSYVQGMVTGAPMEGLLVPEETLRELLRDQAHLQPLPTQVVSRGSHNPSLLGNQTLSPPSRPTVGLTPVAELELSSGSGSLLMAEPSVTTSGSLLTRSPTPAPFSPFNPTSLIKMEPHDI
# Summary of the method: as §1
# ELK4 = biological target: T9, ELK4 (Homo sapiens, UniProt P28324-2 1-405); conditions: protein: recombinant; tags: N-terminal GST; dsDNA, one strand shown
# T9 sequence: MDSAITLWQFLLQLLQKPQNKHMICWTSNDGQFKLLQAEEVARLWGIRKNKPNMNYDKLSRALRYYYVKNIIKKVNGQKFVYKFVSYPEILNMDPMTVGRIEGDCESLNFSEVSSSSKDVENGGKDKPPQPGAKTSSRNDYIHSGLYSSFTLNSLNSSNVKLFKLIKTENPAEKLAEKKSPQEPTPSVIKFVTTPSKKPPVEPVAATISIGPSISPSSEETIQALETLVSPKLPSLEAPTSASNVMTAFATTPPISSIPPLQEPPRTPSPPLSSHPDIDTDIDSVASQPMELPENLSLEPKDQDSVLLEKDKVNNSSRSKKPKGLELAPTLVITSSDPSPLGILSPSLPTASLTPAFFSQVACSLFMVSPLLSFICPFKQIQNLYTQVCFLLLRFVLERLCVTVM
# Summary of the method: as §1
# ETV2 = biological target: T10, ETV2 (Homo sapiens, UniProt O00321 1-342); conditions: protein: recombinant; tags: N-terminal GST; dsDNA, one strand shown
# T10 sequence: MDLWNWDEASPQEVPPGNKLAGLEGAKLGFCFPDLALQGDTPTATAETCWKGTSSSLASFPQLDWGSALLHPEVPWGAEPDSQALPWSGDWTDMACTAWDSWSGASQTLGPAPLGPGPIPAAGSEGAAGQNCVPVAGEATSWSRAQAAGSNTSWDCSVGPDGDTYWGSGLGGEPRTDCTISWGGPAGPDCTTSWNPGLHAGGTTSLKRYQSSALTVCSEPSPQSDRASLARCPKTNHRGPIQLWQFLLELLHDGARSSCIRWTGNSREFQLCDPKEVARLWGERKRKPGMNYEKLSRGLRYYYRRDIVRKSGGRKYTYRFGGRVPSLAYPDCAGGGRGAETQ
# Summary of the method: as §1
# ELF3 = biological target: T11, ELF3 (Homo sapiens, UniProt P78545 1-371); conditions: protein: recombinant; tags: N-terminal GST; dsDNA, one strand shown
# T11 sequence: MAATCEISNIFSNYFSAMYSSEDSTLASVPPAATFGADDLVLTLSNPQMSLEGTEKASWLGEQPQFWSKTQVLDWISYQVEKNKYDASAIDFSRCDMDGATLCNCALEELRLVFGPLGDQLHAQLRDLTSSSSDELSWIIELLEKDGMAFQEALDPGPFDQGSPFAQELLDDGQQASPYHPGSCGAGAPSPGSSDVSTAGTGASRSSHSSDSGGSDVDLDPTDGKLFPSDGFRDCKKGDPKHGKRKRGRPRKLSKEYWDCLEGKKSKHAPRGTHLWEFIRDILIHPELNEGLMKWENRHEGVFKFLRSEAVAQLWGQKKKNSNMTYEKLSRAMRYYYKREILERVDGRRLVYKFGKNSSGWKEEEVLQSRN
# Summary of the method: as §1
# CRX = CRX (Homo sapiens, UniProt O43186 1-299); conditions: protein: recombinant; tags: N-terminal GST; dsDNA, one strand shown
# CRX, sequence (O43186 whole entry): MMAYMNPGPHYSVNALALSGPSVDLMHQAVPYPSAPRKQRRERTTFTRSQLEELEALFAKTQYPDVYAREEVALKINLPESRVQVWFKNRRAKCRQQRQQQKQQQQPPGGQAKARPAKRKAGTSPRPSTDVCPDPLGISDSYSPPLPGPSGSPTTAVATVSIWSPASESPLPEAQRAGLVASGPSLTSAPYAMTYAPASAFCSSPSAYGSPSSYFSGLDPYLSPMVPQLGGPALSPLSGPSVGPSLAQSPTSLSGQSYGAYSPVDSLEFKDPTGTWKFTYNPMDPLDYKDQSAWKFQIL
# Summary of the method: as §1
# ETV1 = ETV1 (Homo sapiens, UniProt P50549 1-477); conditions: protein: recombinant; tags: N-terminal GST; dsDNA, one strand shown
# ETV1, sequence (P50549 whole entry): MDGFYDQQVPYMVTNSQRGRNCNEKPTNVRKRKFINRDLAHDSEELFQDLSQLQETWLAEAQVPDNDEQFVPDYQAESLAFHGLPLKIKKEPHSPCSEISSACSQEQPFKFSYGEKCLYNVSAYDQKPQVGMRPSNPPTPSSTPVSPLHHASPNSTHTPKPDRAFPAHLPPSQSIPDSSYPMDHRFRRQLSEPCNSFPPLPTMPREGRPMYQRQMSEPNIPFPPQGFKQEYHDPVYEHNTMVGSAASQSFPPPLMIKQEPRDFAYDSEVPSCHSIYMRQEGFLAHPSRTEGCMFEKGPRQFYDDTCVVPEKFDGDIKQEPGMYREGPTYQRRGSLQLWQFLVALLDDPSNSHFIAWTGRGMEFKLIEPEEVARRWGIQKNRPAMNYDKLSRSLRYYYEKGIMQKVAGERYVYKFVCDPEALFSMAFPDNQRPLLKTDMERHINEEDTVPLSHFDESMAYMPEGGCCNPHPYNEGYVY
# Summary of the method: as §1
sequence,measurement,setting,value
TTTACG,binding signal,FLI1,"1.39 fold enrichment (6-mer frequency, TF over GST control)"
same,binding signal,ELK1,"1.28 fold enrichment (6-mer frequency, TF over GST control)"
same,binding signal,GABPA,"1.34 fold enrichment (6-mer frequency, TF over GST control)"
same,binding signal,ERG,"1.26 fold enrichment (6-mer frequency, TF over GST control)"
same,binding signal,ELF1,"1.26 fold enrichment (6-mer frequency, TF over GST control)"
same,binding signal,EHF,"1.3 fold enrichment (6-mer frequency, TF over GST control)"
same,binding signal,SPI1,"1.33 fold enrichment (6-mer frequency, TF over GST control)"
same,binding signal,SPIB,"1.23 fold enrichment (6-mer frequency, TF over GST control)"
same,binding signal,ELK3,"1.27 fold enrichment (6-mer frequency, TF over GST control)"
same,binding signal,FEV,"1.26 fold enrichment (6-mer frequency, TF over GST control)"
same,binding signal,ETV5,"1.28 fold enrichment (6-mer frequency, TF over GST control)"
same,binding signal,HSF1,"1.32 fold enrichment (6-mer frequency, TF over GST control)"
same,binding signal,SPIC,"1.24 fold enrichment (6-mer frequency, TF over GST control)"
same,binding signal,ELF4,"1.32 fold enrichment (6-mer frequency, TF over GST control)"
same,binding signal,ELK4,"1.29 fold enrichment (6-mer frequency, TF over GST control)"
same,binding signal,ETV2,"1.33 fold enrichment (6-mer frequency, TF over GST control)"
same,binding signal,ELF3,"1.28 fold enrichment (6-mer frequency, TF over GST control)"
same,binding signal,CRX,"1.62 fold enrichment (6-mer frequency, TF over GST control)"
same,binding signal,ETV1,"1.32 fold enrichment (6-mer frequency, TF over GST control)"
